Inconclusive results are not listed. Activity calls are given as the source filed them. How the source made its calls: active means hit-call score of the fitted dose curve at least 0.9, where 1 is the maximum; inconclusive means response in the unintended direction; inactive means score below 0.9.
Columns and labels:
[1] = Tanguay_ZF_120hpf_EYE_legacy: (Legacy) Oregon State University Tanguay Lab 120 Hour Post-fertilization zebrafish Assay for Eye Malformation (AID 2283636)
How it was run: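 Read-out is binary presence or absence of eye malformation, scored by brightfield microscopy at 120 hpf. Single larvae were exposed from 6 hpf in embryo medium containing 0.64% DMSO, with DMSO as baseline.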

[2] = Tanguay_ZF_120hpf_SNOU_legacy: (Legacy) Oregon State University Tanguay Lab 120 Hour Post-fertilization zebrafish Assay for Snout Malformation (AID 2283637)
How it was run: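 Snout malformation read as a yes/no call on brightfield images of 120 hpf larvae (Tropical 5D strain). Static exposure began at 6 hpf on dechorionated embryos in 0.64% DMSO, with gain of signal analysed versus DMSO controls.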

[3] = Tanguay_ZF_120hpf_JAW_legacy: (Legacy) Oregon State University Tanguay Lab 120 Hour Post-fertilization zebrafish Assay for Jaw Malformation (AID 2283638);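 on AC50: active means more embryos with jaw malformation than DMSO controls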
How it was run: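 Static waterborne exposure of dechorionated wild-type (Tropical 5D) zebrafish from 6 to 120 hpf at 28C, 0.64% DMSO vehicle; 5uM trimethyltin chloride served as positive control. Jaw morphology recorded as binary at 120 hpf.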

[4] = Tanguay_ZF_120hpf_OTIC_legacy: (Legacy) Oregon State University Tanguay Lab 120 Hour Post-fertilization zebrafish Assay for Otic Vesicle Malformation (AID 2283639)
How it was run: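 Otic vesicle malformation is read as a yes/no morphology call at 120 hpf. Exposure is static at 28C with 0.64% (vol/vol) DMSO; embryos that die are excluded from non-mortality endpoints.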

[5] = Tanguay_ZF_120hpf_PE_legacy: (Legacy) Oregon State University Tanguay Lab 120 Hour Post-fertilization zebrafish Assay for Pericardial Edema (AID 2283640);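 on AC50: potency for increased incidence of pericardial edema versus DMSO baseline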
How it was run: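 Read-out is the presence or absence of pericardial edema at 120 hpf under brightfield, with gain of signal fitted against DMSO controls. Larvae (5D wild-type) were statically exposed at 28C with 0.64% final DMSO.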

[6] = Tanguay_ZF_120hpf_BRAI_legacy: (Legacy) Oregon State University Tanguay Lab 120 Hour Post-fertilization zebrafish Assay for Brain Malformation (AID 2283641)
How it was run: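 Brain malformation in Tropical 5D zebrafish was recorded as a binary endpoint after static compound exposure from early development to 120 hpf at 28C. Activity was analysed against DMSO as negative control.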

[7] = Tanguay_ZF_120hpf_SOMI_legacy: (Legacy) Oregon State University Tanguay Lab 120 Hour Post-fertilization zebrafish Assay for Somite Malformation (AID 2283647)
How it was run: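 5D WT zebrafish; chorion removed 4 hpf; 1 embryo/well from 6 hpf; static exposure to 120 hpf, 28C, 0.64% DMSO final. Endpoint: somite malformation, binary, brightfield. Mortality excluded.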

[8] = Tanguay_ZF_120hpf_PFIN_legacy: (Legacy) Oregon State University Tanguay Lab 120 Hour Post-fertilization zebrafish Assay for Pectoral Fin Malformation (AID 2283648);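 further: each larva judged yes or no for fin defect by brightfield with dead larvae skipped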
How it was run: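 5D WT zebrafish; pronase dechorionation 4 hpf; 1 embryo/well at 6 hpf; static exposure to 120 hpf, 28C, sealed, foil-covered; final DMSO 0.64% v/v; 5 uM trimethyltin chloride positive control; fin defect scored yes/no.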

[9] = Tanguay_ZF_120hpf_CFIN_legacy: (Legacy) Oregon State University Tanguay Lab 120 Hour Post-fertilization zebrafish Assay for Caudal Fin Malformation (AID 2283649)
How it was run: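 Embryos were collected from Tropical 5D wild-type adults and dechorionated at 4 hpf. At 6 hpf each was exposed, one per well, at 0.64% DMSO and 28C. At 120 hpf fin morphology was scored; dead embryos were excluded.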

[10] = Tanguay_ZF_120hpf_PIG_legacy: (Legacy) Oregon State University Tanguay Lab 120 Hour Post-fertilization zebrafish Assay for Pigmentation Malformation (AID 2283650)
How it was run: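 Pronase dechorionation at 4 hpf; embryos plated at 6 hpf, one per well; static exposure, sealed and foil-covered, 28C, to 120 hpf; pigmentation read by brightfield, binary; DMSO 0.64% baseline, 5uM trimethyltin chloride positive control.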

Measured: AC50

c1ccc(OP(Oc2ccccc2)Oc2ccccc2)cc1
inactive: all assays above

Nc1ccc2ccccc2c1
inactive: [4] | [7] | [8] | [9]
active: [1] 47.7 µM | [2] 33.9 µM | [3] 34.9 µM | [5] 42 µM | [6] 202 µM | [10] 46.5 µM

O=C(O)C1C(C(=O)O)C2(Cl)C(Cl)=C(Cl)C1(Cl)C2(Cl)Cl (stereo not given)
inactive: all assays above

CCOS(=O)(=O)OCC
not listed: [10]
inactive: all other assays above

c1ccc2c(c1)Nc1ccccc1S2
not listed: [8]
inactive: all other assays above

c1cc2c3c(cccc3c1)CC2
inactive: all assays above

CCCCc1ccccc1
inactive: all assays above

CC(Cc1ccc(OCC(=O)O)cc1)NCC(O)c1csc(C(F)(F)F)n1 (stereo not given)
inactive: all assays above

O=[N+]([O-])c1ccc(Cl)c(Cl)c1
inactive: all assays above

O=C(O)C(Cl)Cl
inactive: all assays above

CCC(C)(C)c1ccc(O)cc1
active: [1] 22.3 µM | [2] 52.7 µM | [3] 14.7 µM | [4] 48.4 µM | [5] 44.5 µM | [6] 48.1 µM | [7] 36.6 µM | [8] 22.2 µM | [9] 48.8 µM | [10] 47.4 µM

OCC1CO1 (stereo not given)
inactive: all assays above

CCOP(=S)(Oc1ccc([N+](=O)[O-])cc1)c1ccccc1 (stereo not given)
not listed: [10]
inactive: all other assays above

COCCOCCO
not listed: [8]
inactive: all other assays above

O=P1(N(CCCl)CCCl)NCCCO1 (stereo not given)
inactive: all assays above

CSC(C)(C)C=NO
inactive: all assays above

O=[N+]([O-])c1ccccc1
not listed: [10]
inactive: all other assays above

CCC1(c2ccccc2)C(=O)N=C(O)NC1=O (stereo not given)
inactive: all assays above

ClC1=C(Cl)C2(Cl)C3C(Cl)C(Cl)CC3C1(Cl)C2(Cl)Cl (stereo not given)
not listed: [8]
inactive: all other assays above

O=P(Oc1ccccc1)(Oc1ccccc1)Oc1ccccc1
inactive: all assays above

CCOP(=S)(OCC)SCSCC
inactive: all assays above

CCCN(CCC)c1c([N+](=O)[O-])cc(C(C)C)cc1[N+](=O)[O-]
inactive: [2] | [5] | [6] | [7] | [8] | [9]

CCN(CC)c1ccccc1
inactive: [2] | [4] | [5] | [6] | [7] | [9]

CC(C)(C)c1ccc(O)cc1
active: [10] 25.2 µM
not listed: [4] | [6]
inactive: all other assays above

CC(Cl)(Cl)C(=O)O
not listed: [4]
inactive: all other assays above

CCCCN(CCCC)N=O
not listed: [4] | [10]
inactive: all other assays above

Cc1cccc(N)c1
not listed: [4] | [8]
inactive: all other assays above

CCOC(=O)c1ccccc1C(=O)OCC
not listed: [4]
inactive: all other assays above

Cc1ccc(N)cc1N
not listed: [3] | [8] | [9]
inactive: all other assays above

[N-]=[N+]=[N-]
not listed: [5]
inactive: all other assays above

CN(C)C(=O)Cl
not listed: [7] | [8]
inactive: all other assays above

Nc1ccc(Cl)cc1
not listed: [8]
inactive: all other assays above

CC(C)(C)OOC(C)(C)C
not listed: [4]
inactive: all other assays above

Cc1ccc([N+](=O)[O-])cc1C
not listed: [7] | [9]
inactive: all other assays above

ClC(Cl)c1ccccc1
not listed: [6] | [7]
inactive: all other assays above

c1nc[nH]n1
inactive: [2] | [4] | [6] | [7] | [9] | [10]

CCCCN(CCCC)SN(C)C(=O)Oc1cccc2c1OC(C)(C)C2
not listed: [1] | [5]
inactive: all other assays above

CCNc1nc(Cl)nc(NC(C)(C)C)n1
not listed: [1] | [3] | [5]
inactive: all other assays above

ClC(Cl)(Cl)c1ccccc1
inactive: [1] | [3] | [4] | [7] | [9] | [10]

CCCCCCCc1ccc(O)cc1
not listed: [4] | [9]
inactive: all other assays above

CCOc1ccc(C(C)(C)COCc2cccc(Oc3ccccc3)c2)cc1
not listed: [4]
inactive: all other assays above

Nc1cc2c3c(c1)C(c1ccccc1)=N[C@@H](NC(=O)c1cccnc1)C(=O)N3CC2
not listed: [1] | [4] | [6]
inactive: all other assays above

Cc1ccc(O)cc1C
not listed: [4] | [6]
inactive: all other assays above

— PubChem BioAssay (EPA / NIEHS)
